Source: PubChem BioAssay (NCATS)
Results filed as inconclusive are left out. Activity calls are given as the source filed them. Unless noted, the call rests on the fitted dose curve.

Columns and labels:
[1] = qHTS for Inhibitors of the Functional Ribonucleoprotein Complex (vRNP) of Lassa (LASV) Arenavirus: LASV Primary Screen - GLuc reporter signal (AID 1347082; calls by dose curve; tested in HEK293 reporter line; further: nearly all actives have a fitted effect of over 60% in size); details: LASV minigenome vRNP, Gaussia luciferase reporter; series mostly up to 57.5 µM
[2] = qHTS for Inhibitors of the Functional Ribonucleoprotein Complex (vRNP) of Lassa (LASV) Arenavirus: Viability assay - alamar blue signal for LASV Primary Screen (AID 1347083; calls by dose curve; tested in HEK293 reporter line; further: nearly all actives have a fitted effect of over 80% in size); details: cell viability, alamar blue fluorescence (LASV minigenome counter-screen); series mostly up to 57.5 µM
[3] = qHTS for Inhibitors of the Functional Ribonucleoprotein Complex (vRNP) of Lymphocytic Choriomeningitis Arenaviruses (LCMV): Viability assay - alamar blue signal for LCMV Primary Screen (AID 1347085; calls by dose curve; tested in HEK293 reporter line; further: nearly all actives have a fitted effect of over 80% in size); details: alamar blue viability counter-screen, LCMV vRNP screen cells; series mostly up to 57.5 µM
[4] = target: Nucleoprotein (Lymphocytic choriomeningitis virus (strain Armstrong)) (UniProt P09992); experiment: qHTS for Inhibitors of the Functional Ribonucleoprotein Complex (vRNP) of Lymphocytic Choriomeningitis Arenaviruses (LCMV): LCMV Primary Screen - GLuc reporter signal (AID 1347086); details: LCMV minigenome vRNP cell assay, Gaussia luciferase reporter; series mostly up to 57.5 µM; further: nearly all actives have a fitted effect of over 70% in size

Measured: Potency

Nucleoprotein (Lymphocytic choriomeningitis virus (strain Armstrong)), sequence (P09992 whole entry, looked up): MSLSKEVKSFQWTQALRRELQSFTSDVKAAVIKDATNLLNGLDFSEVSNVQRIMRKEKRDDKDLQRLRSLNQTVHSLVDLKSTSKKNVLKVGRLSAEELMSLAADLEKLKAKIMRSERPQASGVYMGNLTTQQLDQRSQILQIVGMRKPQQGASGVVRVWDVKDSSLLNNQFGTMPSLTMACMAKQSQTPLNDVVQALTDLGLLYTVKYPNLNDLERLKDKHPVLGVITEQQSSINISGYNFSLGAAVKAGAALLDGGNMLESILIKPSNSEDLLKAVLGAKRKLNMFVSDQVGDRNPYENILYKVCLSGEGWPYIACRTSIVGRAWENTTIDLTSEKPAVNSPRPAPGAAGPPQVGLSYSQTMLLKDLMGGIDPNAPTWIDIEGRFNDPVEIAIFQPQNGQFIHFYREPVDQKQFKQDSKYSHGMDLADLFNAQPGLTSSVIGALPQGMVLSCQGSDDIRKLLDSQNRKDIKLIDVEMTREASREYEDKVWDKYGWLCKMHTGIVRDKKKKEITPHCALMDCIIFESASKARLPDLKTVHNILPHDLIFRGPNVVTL

CCN(CC)CCNC(=O)c1cc(Cl)c(N)cc1OC
inactive: all assays above

CC(=O)N[C@@H](CS)C(=O)O
inactive: all assays above

COc1nc(N)nc2c1ncn2[C@@H]1O[C@H](CO)[C@@H](O)[C@@H]1O
inactive: all assays above

COc1cc2nc(N(C)CCCNC(=O)C3CCCO3)nc(N)c2cc1OC (stereo not drawn)
inactive: all assays above

COC(=O)C(c1ccccc1Cl)N1CCc2sccc2C1 (stereo not drawn)
inactive: all assays above

CC(C)NC[C@@H](O)COc1ccc(CC(N)=O)cc1
inactive: all assays above

COc1ccccc1OCC(O)COC(N)=O (stereo not drawn)
inactive: all assays above

COCCCC/C(=N\OCCN)c1ccc(C(F)(F)F)cc1
inactive: all assays above

CCC1(c2ccccc2)C(=O)NCNC1=O
inactive: all assays above

CCCCS(=O)(=O)N[C@@H](Cc1ccc(OCCCCC2CCNCC2)cc1)C(=O)O
inactive: all assays above

CNCCc1ccccn1
inactive: all assays above

CN(C)CCC=C1c2ccccc2CCc2ccccc21
inactive: all assays above

Cc1c(OCC(F)(F)F)ccnc1CS(=O)c1nc2ccccc2[nH]1 (stereo not drawn)
inactive: all assays above

CCCc1cc(=O)[nH]c(=S)[nH]1
inactive: all assays above

NC(=O)OCC(COC(N)=O)c1ccccc1
inactive: all assays above

CC(=O)SC[C@@H](C)C(=O)N1CCC[C@H]1C(=O)N[C@@H](Cc1ccccc1)C(=O)O
inactive: all assays above

Cc1cc2c(s1)Nc1ccccc1N=C2N1CCN(C)CC1
inactive: all assays above

COc1ccc(Cl)cc1C(=O)NCCc1ccc(S(=O)(=O)NC(=O)NC2CCCCC2)cc1
inactive: all assays above

CCCN(CCC)CCc1cccc2c1CC(=O)N2
inactive: all assays above

CN1CCN(C2=Nc3ccccc3Oc3ccc(Cl)cc32)CC1
inactive: all assays above

Nc1cc(-c2ccncc2)c[nH]c1=O
inactive: all assays above

O=c1[nH]cnc2c1ncn2[C@H]1CC[C@@H](CO)O1
inactive: all assays above
